# In PubChem BioAssay (NCATS):
# Several values for one entry are separate records, joined by “and”; a condition that tells them apart may be missing. Equal values may be shown once. Inconclusive results are not listed. Activity calls are given as the source filed them. Unless noted, the call rests on the fitted dose curve.
# Key:
# [1] = qHTS profiling for inhibitors of Plasmodium falciparum proliferation (AID 504749; active means well fitted inhibition curve with a large enough effect; further: nearly all actives have a fitted effect of over 60% in size); conditions: P. falciparum in erythrocytes, SYBR Green DNA, 72 h
# In short: (§1)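 In a 72 h erythrocytic culture (37 C, humidified, 5% CO2) at 2.5% hematocrit and 0.3% starting parasitemia, compounds were tested; SYBR Green I in detergent lysis buffer stained parasite DNA overnight.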
# [2] = system: 3D7; test: as above; conditions: P. falciparum in erythrocytes, SYBR Green DNA, 72 h
# In short: as §1
# [3] = system: 7G8; test: as above; conditions: P. falciparum in erythrocytes, SYBR Green DNA, 72 h
# In short: as §1
# [4] = system: AA1029; test: as above; conditions: P. falciparum in erythrocytes, SYBR Green DNA, 72 h
# In short: as §1
# [5] = system: AS120; test: as above; conditions: P. falciparum in erythrocytes, SYBR Green DNA, 72 h
# In short: as §1
# [6] = system: ATS189; test: as above; conditions: P. falciparum in erythrocytes, SYBR Green DNA, 72 h
# In short: as §1
# [7] = system: ATS95; test: as above; conditions: P. falciparum in erythrocytes, SYBR Green DNA, 72 h
# In short: as §1
# [8] = system: C2A; test: as above; conditions: P. falciparum in erythrocytes, SYBR Green DNA, 72 h
# In short: as §1
# [9] = system: CP185; test: as above; conditions: P. falciparum in erythrocytes, SYBR Green DNA, 72 h
# In short: as §1
# [10] = system: CP191; test: as above; conditions: P. falciparum in erythrocytes, SYBR Green DNA, 72 h
# In short: as §1
# [11] = system: CP192; test: as above; conditions: P. falciparum in erythrocytes, SYBR Green DNA, 72 h
# In short: as §1
# [12] = system: CP194; test: as above; conditions: P. falciparum in erythrocytes, SYBR Green DNA, 72 h
# In short: as §1
# [13] = system: CP201; test: as above; conditions: P. falciparum in erythrocytes, SYBR Green DNA, 72 h
# In short: as §1
# [14] = qHTS drug screen for cell cycle checkpoint inhibitors in PARPi-resistant BRCA-mutant ovarian cancer cell lines. (AID 1963452); conditions: PEO1/OlaR viability, CellTiter-Glo luminescence, 96 h; for Z-AUC: stronger effect = lower value
# In short: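 PEO1, PEO4 and PEO1/OlaR ovarian cancer cells, 600 per well, exposed 96 h at 37C to a dilution series. Viability read by CellTiter-Glo luminescence, normalized to DMSO and empty wells; activity summarized as Z-AUC.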
# [15] = measured here: PEO1 parental Z-AUC
# Potency means the concentration at half of the fitted maximal effect.
smiles,measurement,setting,value
CC(=O)O[C@H]1C(=O)[C@@]2(C)[C@H]([C@H](OC(=O)c3ccccc3)[C@]3(O)C[C@H](OC(=O)[C@H](O)[C@@H](NC(=O)c4ccccc4)c4ccccc4)C(C)=C1C3(C)C)[C@]1(OC(C)=O)CO[C@@H]1C[C@@H]2O,Potency,[1]; parasite line A,0.355 µM (active)
same,Potency,[1]; parasite line B,0.251 µM (active)
same,Potency,[2],0.282 µM (active)
same,Potency,[3],0.398 µM (active)
same,Potency,[4],0.562 µM (active)
same,Potency,[5],0.398 µM (active)
same,Potency,[6],0.631 µM (active)
same,Potency,[7],0.631 µM (active)
same,Potency,[8],0.355 µM (active)
same,Potency,[9],0.199 µM (active)
same,Potency,[10],0.178 µM (active)
same,Potency,[11],0.675 µM (active)
same,Potency,[12],0.675 µM (active)
same,Potency,[13],0.953 µM (active)
Cc1ccc(S(=O)(=O)Cc2nc(-c3ccc(C(=O)NCc4cccnc4)cc3)oc2C)cc1,Z-AUC,[14],-1.97 (inactive)
same,Z-AUC,[14]; [15],-3.12
same,Z-AUC,[14]; measured here: PEO4 Z-AUC,-2.76
CC(C)(C)C(=O)CN1C(=O)[C@H](NC(=O)Nc2cccc(C(=O)O)c2)CN(C2CCCCC2)c2ccccc21,Z-AUC,[14],1.75 (inactive)
same,Z-AUC,[14]; [15],1.32
same,Z-AUC,[14]; measured here: PEO4 Z-AUC,1.22
CC[C@]12C=CCN3CC[C@@]4(c5cc([C@@]6(C(=O)OC)C[C@H]7C[C@@H](C(C)(F)F)CN(Cc8c6[nH]c6ccccc86)C7)c(OC)cc5N(C)[C@H]4[C@@](O)(C(=O)OC)[C@@H]1OC(C)=O)[C@@H]32,Z-AUC,[14],-2.08 (inactive) and -1.5 (inactive)
same,Z-AUC,[14]; [15],-0.895 and -0.96
same,Z-AUC,[14]; measured here: PEO4 Z-AUC,-1.63 and -1.07
Cc1cc(C)c(CNC(=O)c2cc(-c3ccc(CN4CCOCC4)cc3)cc3c2cnn3C2CCCC2)c(=O)[nH]1,Z-AUC,[14],0.564 (inactive)
same,Z-AUC,[14]; [15],-0.591
same,Z-AUC,[14]; measured here: PEO4 Z-AUC,0.1
CC1=C(CO)C(=O)O[C@@H]([C@@H](C)[C@H]2CC[C@H]3[C@@H]4C[C@H]5O[C@]56[C@@H](O)C=CC(=O)[C@]6(C)[C@H]4CC[C@]23C)C1,Z-AUC,[14],-1.4 (inactive)
same,Z-AUC,[14]; [15],-1.83
same,Z-AUC,[14]; measured here: PEO4 Z-AUC,-1.49
COc1ccc(N(C)c2nc(C)nc3ccccc23)cc1,Potency,[14],0.0039 µM (active)
same,Z-AUC,[14]; [15],-2.78
same,Z-AUC,[14]; measured here: PEO4 Z-AUC,-2.81
O=C(NCc1cccc(O)c1)Nc1nc(-c2ccncc2)cs1,Z-AUC,[14],-0.136 (inactive)
same,Z-AUC,[14]; [15],0.195
same,Z-AUC,[14]; measured here: PEO4 Z-AUC,-0.295
Cc1c(NC(=O)c2cc(C(N)=O)nc3cc(F)ccc23)c(C(F)(F)F)nn1Cc1ccc(C#N)cc1,Z-AUC,[14],-2.01 (inactive)
same,Z-AUC,[14]; [15],-1.49
same,Z-AUC,[14]; measured here: PEO4 Z-AUC,-1.92
COCCOc1ccc(N2CCN(CCn3ncc4c3nc(N)n3nc(-c5ccco5)nc43)CC2)cc1,Z-AUC,[14],-0.648 (inactive)
same,Z-AUC,[14]; [15],-0.346
same,Z-AUC,[14]; measured here: PEO4 Z-AUC,-0.723
COc1cc2ncnc(Nc3cccc(Cl)c3F)c2cc1OC(=O)N1CCN(C)C[C@H]1C,Z-AUC,[14],-0.739 (inactive)
same,Z-AUC,[14]; [15],-1.08
same,Z-AUC,[14]; measured here: PEO4 Z-AUC,-1.14
CCOc1cc2ncc(C#N)c(Nc3ccc(F)c(Cl)c3)c2cc1NC(=O)/C=C/CN(C)C,Z-AUC,[14],-0.44 (inactive)
same,Z-AUC,[14]; [15],-0.362
same,Z-AUC,[14]; measured here: PEO4 Z-AUC,-0.838
CN[C@@H]1[C@H](O[C@H]2[C@H](O[C@@H]3[C@@H](O)[C@H](O)[C@@H](N=C(N)N)[C@H](O)[C@H]3N=C(N)N)O[C@@H](C)[C@]2(O)C=O)O[C@@H](CO)[C@H](O)[C@H]1O,Z-AUC,[14],1.52 (inactive)
same,Z-AUC,[14]; [15],0.947
same,Z-AUC,[14]; measured here: PEO4 Z-AUC,1.26
CCN1CCN(Cc2ccc(NC(=O)c3ccc(C)c(/C=C/c4cnc5[nH]ccc5c4OC)c3)cc2C(F)(F)F)CC1,Z-AUC,[14],-1.16 (inactive)
same,Z-AUC,[14]; [15],-1.48
same,Z-AUC,[14]; measured here: PEO4 Z-AUC,-1.42
Cc1cc(OCc2nnc(SC3CCCC3)n2-c2cccnc2)ccc1-c1ccc(S(C)(=O)=O)cc1,Z-AUC,[14],-1.33 (inactive)
same,Z-AUC,[14]; [15],-3
same,Z-AUC,[14]; measured here: PEO4 Z-AUC,-2.2
CCOc1cc(C(=O)N2CCC(N3CCN(C)CC3)CC2)ccc1Nc1ncc2c(n1)N(C1CCCC1)c1ccccc1C(=O)N2C,Z-AUC,[14],-1.32 (inactive)
same,Z-AUC,[14]; [15],0.31
same,Z-AUC,[14]; measured here: PEO4 Z-AUC,-0.487
COc1ncc(Nc2ncc([C@H](C)N3CCN(S(C)(=O)=O)CC3)cc2-c2nc(C)nc(N)n2)cc1F,Z-AUC,[14],-0.261 (inactive)
same,Z-AUC,[14]; [15],-0.0225
same,Z-AUC,[14]; measured here: PEO4 Z-AUC,-0.164
O=C(/C=C\n1cnc(-c2cc(C(F)(F)F)cc(C(F)(F)F)c2)n1)N1CC(F)(F)C1,Z-AUC,[14],-0.848 (inactive)
same,Z-AUC,[14]; [15],-1.85
same,Z-AUC,[14]; measured here: PEO4 Z-AUC,-1.38
CC[C@]1(O)CC2CN(CCc3c([nH]c4ccccc34)[C@@](C(=O)OC)(c3cc4c(cc3OC)N(C)[C@H]3[C@@](O)(C(=O)OC)[C@H](OC(C)=O)[C@]5(CC)C=CCN6CC[C@]43[C@@H]65)C2)C1 (stereo not given in full),Z-AUC,[14],-0.152 (inactive)
same,Z-AUC,[14]; [15],-1.01
same,Z-AUC,[14]; measured here: PEO4 Z-AUC,-0.893
same,Potency,[1]; parasite line A,2.51 µM (active)
same,Potency,[1]; parasite line B,3.98 µM (active)
same,Potency,[2],0.794 µM (active)
same,Potency,[3],1.12 µM (active)
same,Potency,[4],1.41 µM (active)
same,Potency,[5],2.51 µM (active)
same,Potency,[6],4.47 µM (active)
same,Potency,[7],3.55 µM (active)
same,Potency,[8],2.82 µM (active)
same,Potency,[9],3.55 µM (active)
same,Potency,[10],2.82 µM (active)
same,Potency,[11],4.26 µM (active)
same,Potency,[12],3.01 µM (active)
same,Potency,[13],4.78 µM (active)
COCCN1CCN(Cc2ccc(-c3n[nH]c4c3C(=O)c3c(NC(=O)NN5CCOCC5)cccc3-4)cc2)CC1,Z-AUC,[14],0.43 (inactive)
same,Z-AUC,[14]; [15],0.701
same,Z-AUC,[14]; measured here: PEO4 Z-AUC,0.00286
Cc1ccc([N+](=O)[O-])cc1S(=O)(=O)N(C)/N=C/c1cnc2ccc(Br)cn12,Z-AUC,[14],-2.4 (inactive)
same,Z-AUC,[14]; [15],-2.53
same,Z-AUC,[14]; measured here: PEO4 Z-AUC,-2.56
C#CC[C@H](c1nc2cc(Cl)ccc2c(=O)n1Nc1ccccc1)N(CCCN)C(=O)c1cccc(Cl)c1F,Potency,[14],1.23 µM (active)
same,Z-AUC,[14]; [15],-1.73
same,Z-AUC,[14]; measured here: PEO4 Z-AUC,-1.5
CC(O)c1cc(C(=O)N[C@@H](C)Cn2ccc(-c3ccc(C#N)c(Cl)c3)n2)n[nH]1 (stereo not given in full),Z-AUC,[14],-0.266 (inactive)
same,Z-AUC,[14]; [15],-0.668
same,Z-AUC,[14]; measured here: PEO4 Z-AUC,-0.279
CCNC(=O)Nc1ncc(-c2cc(-c3c(C)cc(OC)cc3C)nc(-c3cnccn3)n2)s1,Z-AUC,[14],0.457 (inactive)
same,Z-AUC,[14]; [15],1.44
same,Z-AUC,[14]; measured here: PEO4 Z-AUC,1.47
Cc1nc([C@](C)(O)CO)sc1-c1cnc(N)c(O[C@H](C)c2cc(F)ccc2-n2nccn2)c1,Z-AUC,[14],1.59 (inactive)
same,Z-AUC,[14]; [15],0.437
same,Z-AUC,[14]; measured here: PEO4 Z-AUC,-0.14
Nc1nccn2c(C3CCC(C(=O)O)CC3)nc(-c3cc4cccc(Cl)c4[nH]3)c12 (stereo not given),Z-AUC,[14],-0.361 (inactive)
same,Z-AUC,[14]; [15],-0.773
same,Z-AUC,[14]; measured here: PEO4 Z-AUC,-1.14
CCO[C@@H]1OC(=O)C[C@@H]1NC(=O)[C@@H]1CCCN1C(=O)[C@@H](NC(=O)c1ccc(N)c(Cl)c1)C(C)(C)C,Z-AUC,[14],0.612 (inactive)
same,Z-AUC,[14]; [15],0.457
same,Z-AUC,[14]; measured here: PEO4 Z-AUC,0.143
CCS(=O)(=O)N1CCN(c2ccc(Nc3ncc(C(N)=O)c(NC4CC4)n3)cc2)CC1,Z-AUC,[14],0.319 (inactive)
same,Z-AUC,[14]; [15],-0.223
same,Z-AUC,[14]; measured here: PEO4 Z-AUC,-0.0452
COCCOc1cnc2ccn([C@H](C)c3nnc4c(F)cc(-c5cnn(C)c5)cn34)c(=O)c2c1,Z-AUC,[14],1.14 (inactive)
same,Z-AUC,[14]; [15],0.929
same,Z-AUC,[14]; measured here: PEO4 Z-AUC,1.44
Cc1cccc(Oc2cnc(=O)[nH]c2)c1,Z-AUC,[14],-0.692 (inactive)
same,Z-AUC,[14]; [15],-0.81
same,Z-AUC,[14]; measured here: PEO4 Z-AUC,-0.687
